# Screens (PubChem)
# FXN GAA850 act: FXN promoter activators, primary screen, cell-based, luciferase luminescence, HEK293 lucGAA850 | HEK293 lucGAA850 FXN promoter luciferase reporter, 24 h; percent of 10 µM SAHA response | activation, % at 6 µM | actives 0.56% (n = 360,000);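 active = activation above the average of all compounds screened plus 3 SD, cutoff fixed separately per campaign, cut at about 7.5% in these data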;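 also: 0% = DMSO wells and 100% = 10 µM SAHA wells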
# NR2F2 inh: NR2F2 transcriptional activity inhibitors, primary screen, cell-based, luciferase reporter, HEK293T, luminescence | inhibition, % at 8.6 µM | COUP transcription factor 2 (Homo sapiens), P24468 | actives 0.7% (n = 370,000) | HEK293T NGFI-A luciferase reporter;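 active = inhibition above a per-plate cutoff, mean inhibition of test wells between control levels plus 3 SD, cut at about 38% in these data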;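 also: cells cotransfected with COUP-TFII expression vector driving the NGFI-A reporter; 0% = median of COUP-TF2 test wells and 100% = reporter-only cells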
# Target sequence (P24468 whole entry, looked up): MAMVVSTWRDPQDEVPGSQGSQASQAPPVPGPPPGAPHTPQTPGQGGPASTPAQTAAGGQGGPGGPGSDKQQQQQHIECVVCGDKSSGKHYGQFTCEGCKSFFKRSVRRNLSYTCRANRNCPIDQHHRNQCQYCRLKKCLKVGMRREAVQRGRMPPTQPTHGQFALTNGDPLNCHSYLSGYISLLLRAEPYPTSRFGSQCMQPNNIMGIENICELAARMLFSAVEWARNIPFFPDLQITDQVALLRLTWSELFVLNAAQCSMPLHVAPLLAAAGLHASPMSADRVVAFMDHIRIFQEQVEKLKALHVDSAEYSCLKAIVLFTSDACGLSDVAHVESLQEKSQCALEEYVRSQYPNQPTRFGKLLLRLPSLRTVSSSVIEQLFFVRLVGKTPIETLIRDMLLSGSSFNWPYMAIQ
# H9c2 protect: cardioprotection against H2O2-induced cell death, primary screen, uHTS, H9c2 cells, ATPLite luminescence; H9c2 cardiomyocytes, H2O2 injury protection, 2 h; protection from H2O2 cell death, % at 20 µM; actives 0.63% (n = 360,000);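 active = compounds giving at least 50% protection of heart cells from peroxide-induced death in the single-dose screen, raw or plate-pattern-corrected value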;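 also: 0% = DMSO wells with peroxide and 100% = DMSO wells without peroxide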
# SMARCA2 activ: SMARCA2 (BRM) function activators, primary screen, cell-based, luminescence, high throughput | activation, % at 9.1 µM | MG213 cells, MMTV-luciferase reporter, dexamethasone, overnight | actives 1% (n = 370,000); in the data active = activation above about 7.8%;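 also: 0% = vehicle wells and 100% = reference activator wells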
# GalR3 antag: GalR3 antagonists in HEK293 cells, primary screen, cell-based, fluorescence readout; HEK293 GalR3-CNG cAMP membrane potential fluorescence; galR3 body fused to GalR1 C-terminus; actives 0.44% (n = 360,000); inhibition, % at 3 µM;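 active = inhibition above the screen-wide average plus 3 SD, cut at about 13% in these data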;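 also: forskolin and galanin both at EC90 stimulate the cells; cAMP rise reported by CNG channel membrane potential dye signal; 0% = forskolin plus galanin with DMSO and 100% = forskolin alone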
# Gli-Sufu antag: Gli-Sufu pathway antagonists, primary screen, luciferase luminescence, Sufu-KO-LIGHT cells, uHTS | Sufu-KO-LIGHT fibroblasts, Gli luciferase reporter luminescence | inhibition, % at 5 µM | actives 0.74% (n = 340,000) | AID 588413, 2011;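 active = inhibition above about 55%, limit read from the data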;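 also: 0% = DMSO-treated cells and 100% = wells with medium but no cells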
# Gli-Sufu confirm: Gli-SUFU pathway antagonists, confirmation, single concentration, luciferase luminescence, Sufu-KO-LIGHT cells; shares compounds with Gli-Sufu antag; Gli luciferase reporter; inhibition, % at 5 µM; actives 40% (n = 2,500); AID 602428, 2012;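 active = mean inhibition at 5 µM reaching about 45%, limit read from the data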;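 also: plate controls were DMSO-treated cells for no effect and wells lacking cells for full effect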
# SufuKO cytotox: cytotoxicity in Sufu-KO-LIGHT cells, confirmation, cytotoxicity control for Gli-SUFU antagonist project, cell-based, ATP luminescence, single concentration; shares compounds with Gli-Sufu antag; cytotoxicity, % at 5 µM; actives 32% (n = 2,500); AID 651994, 2013;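 active = mean cytotoxicity at 5 µM above about 25%, limit read from the data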;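 also: cells exposed to compound overnight for roughly 16 to 18 hours; plate controls were DMSO wells with cells for no effect and medium without cells for full effect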
# Wnt3a cs: Wnt3a reporter signal inhibition, confirmation, counter-screen for Gli-SUFU antagonist project, Wnt-LIGHT cells, luminescence, single concentration. AID 651995, 2013. shares compounds with Gli-Sufu antag. Wnt3a-driven luciferase reporter. actives 20% (n = 2,500). inhibition, % at 6.25 µM;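 active = mean inhibition above about 25%, limit read from the data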
# GalR3 antag conf: GalR3 antagonist hit confirmation, cell-based, fluorescence, triplicate; shares compounds with GalR3 antag; HEK293 GalR3 CNG cAMP biosensor, membrane potential fluorescence; galR3 fused to GalR1 carboxy tail; challenged with forskolin and galanin at EC90; inhibition, % at 3 µM; actives 59% (n = 1,600); AID 652245, 2013;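 active = inhibition above the primary screen's cutoff, the mean inhibition of all screened compounds plus 3 SD, cut at about 13% in these data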;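 also: 0% = forskolin plus galanin and 100% = forskolin alone with DMSO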
# HEK-CNG parental: nonspecific cAMP agonists in parental HEK-CNG cells, counter-screen for GalR3 antagonist project, cell-based, fluorescence, high throughput | shares compounds with GalR3 antag | HEK293-CNG parental cells, cAMP membrane potential fluorescence; normalised: DMSO wells 0%, forskolin wells 100% | activation, % at 3 µM | actives 10% (n = 1,600) | AID 652268, 2013; in the data active = activation above about 1.3%
# VP16 Luc counter: Gal4-VP16 luciferase reporter inhibitors, counter-screen for COUP-TFII antagonist project, cell-based, luminescence, HEK293; actives 25% (n = 2,500); shares compounds with NR2F2 inh; inhibition, % at 8.5 µM; AID 687007, 2013; in the data active = inhibition above about 13%
# NR2F2 inh conf: NR2F2 transcriptional activity inhibitors, confirmation, cell-based, luciferase reporter, HEK293, triplicate | shares compounds with NR2F2 inh | HEK293 NGFI-A luciferase reporter, luminescence | inhibition, % at 8.5 µM | actives 45% (n = 2,500);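 active = mean inhibition over three repeats above a set limit taken from the earlier primary screen, cut at about 38% in these data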;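 also: 100% = cells given the luciferase reporter alone without the COUP-TF2 vector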
# * hit, by the source's call; . = no result given. In the library only some 3.4% were active in any assay of this set; here they are far more common.
SMILES,FXN GAA850 act,NR2F2 inh,H9c2 protect,SMARCA2 activ,GalR3 antag,Gli-Sufu antag,Gli-Sufu confirm,SufuKO cytotox,Wnt3a cs,VP16 Luc counter,NR2F2 inh conf,others
CC(C)OCCCNc1ncnc2c1[nH]c1ccccc12,-5,66*,-18,-5,-7,64*,59*,40*,-31,-34,37,
COc1cc(CSc2nnnn2-c2ccc(C)cc2)cc(OC)c1OC,-1,69*,-17,-8,96*,69*,68*,27*,40*,0,54*,GalR3 antag conf=98*;HEK-CNG parental=0
COc1ccc2nc3c(cc2c1)c(NC(=O)CC(C)C)nn3CC(C)C,-1,28,5,0,-12,-7,.,.,.,.,.,
COc1cc(OCC(=O)NC(C)C)cc2c1C(=O)O[C@@H](C)CCCC(=O)CCCCC2,4,-1,2,-2,-6,4,.,.,.,.,.,
COc1ccc(C(=O)N2CCN(c3ccc([N+](=O)[O-])c(NCCc4ccc(OC)c(OC)c4)c3)CC2)cc1,-12,39*,-9,-5,24*,79*,76*,32*,-17,12,89*,GalR3 antag conf=92*;HEK-CNG parental=0
O=C(O)CCCc1nc2ccccc2s1,-2,8,-20,1,-6,-1,.,.,.,.,.,
COc1ccc(CN(C)Cc2nc(Cc3cccc(F)c3)no2)c2cccnc12,1,60*,-19,-7,-2,63*,54*,18,27*,-10,47*,
COC(=O)c1c(NC(=O)c2ccccc2N(C)S(=O)(=O)c2ccccc2)sc2c1CCCC2,-4,-7,-12,0,-3,6,.,.,.,.,.,
O=C(COC(=O)Cc1ccc(Br)cc1)NCC1CCCO1 (centres undefined),-1,22,1,-5,-4,1,.,.,.,.,.,
CCCCc1ccc(-c2noc(CCC(=O)NCC)n2)cc1,.,31,.,.,.,.,.,.,.,.,.,
O=C(Nc1cccc(NC(=O)c2ccco2)c1)c1ccccc1,0,10,0,2,-7,52,16,7,18,.,.,
CC(C)(C)NS(=O)(=O)c1ccc(CCC(=O)NCc2cccnc2)cc1,0,-6,2,0,-1,-5,.,.,.,.,.,
CCOC(=O)C1CCCN(S(=O)(=O)c2ccc(S(=O)(=O)N(CC)CC)cc2)C1 (centres undefined),-6,68*,-24,-7,92*,78*,74*,32*,9,10,66*,
COc1ccc(-c2cc3ccc(OCC(N)=O)cc3oc2=O)cc1OC,2,-26,0,0,-6,8,.,.,.,.,.,
CC[n+]1ccccc1/C=C/c1ccc(N(C)C)cc1,-2,66*,-15,-6,-4,81*,84*,24,40*,1,50*,
CCC1CCCCN1S(=O)(=O)c1ccc(NC(=O)c2ccncc2)cc1 (centres undefined),-3,61*,-18,-4,-1,58*,37,41*,-11,7,57*,
Cc1nc2ccccc2c2c1CC(C(C)(Cl)Br)O2 (centres undefined),-1,54*,-22,-9,8,55*,58*,22,7,6,56*,
COc1cc(OC)c(NS(=O)(=O)c2ccc(Cl)c(C(=O)OC(C)C(=O)N3CCCC3)c2)cc1Cl (centres undefined),1,23,-11,-5,-5,51,25,14,-14,.,.,
N#Cc1c(NC(=O)CSC2=NCCS2)sc2c1CCCC2,-1,2,-9,-3,-5,-16,.,.,.,.,.,
O=C(NN1CCOCC1)c1cccc(Br)c1,0,20,-2,-3,-4,3,.,.,.,.,.,
COc1ccc(CN(C)c2ccc(S(=O)(=O)N3CCN(C)CC3)cc2[N+](=O)[O-])cc1OC,-5,70*,-27,-6,103*,74*,74*,35*,45*,-1,67*,GalR3 antag conf=127*;HEK-CNG parental=0
O/N=C1\CCCc2c1nc(-c1ccccc1F)n2O,2,4,5,-1,2,3,.,.,.,.,.,
CCC(=O)c1ccc(OCC(O)Cn2c(C)nc3ccccc32)cc1 (centres undefined),1,59*,-24,-5,56*,51,52*,23,-12,4,37,GalR3 antag conf=7;HEK-CNG parental=0
Cc1oc2c(CN3CCCC3)c(O)ccc2c(=O)c1-c1ccc(Br)cc1,-2,10,7,-2,-3,6,.,.,.,.,.,
COc1ccc(-c2csc(NC(=O)c3ccccc3F)n2)cc1,1,9,1,0,-9,-6,.,.,.,.,.,
COc1ccc(COC(=O)Nc2cn(C)nc2C(F)(F)F)cc1,-2,-8,2,4,-3,-18,.,.,.,.,.,
CC1CCCCN1c1ncnc(N)c1[N+](=O)[O-] (centres undefined),-6,37,10,-4,0,-16,.,.,.,.,.,
Cc1cc(C(=O)CN2C(=O)c3ccccc3S2(=O)=O)c(C)n1C(C)C,-10,63*,-12,-5,-1,57*,49*,12,44*,49*,63*,
